# Screens (PubChem BioAssay)
# Sampled rows, rich in hits. Any-hit rate of the full collection: about 8%.
# Lassa entry inh – qHTS for Inhibitors of binding or entry into cells for Lassa Virus; Lassa virus pseudotype entry inhibition, cell reporter; Potency, µM (series often up to 37.9 µM), inactives show at the top dose activity change, negative = inhibition, usual class: inhibitors; actives 1.2% (n = 300,000); calls by dose curve; tested in HEK293 cells; note: potency is the fitted concentration of half-maximal effect; % is set by controls: 0 for no effect and ±100 for the full control effect; nearly all actives have a fitted effect of over 50% in size
# Marburg entry inh – qHTS for inhibitors of binding or entry into cells for Marburg Virus; Marburg virus pseudotyped entry inhibition, cell reporter; Potency, µM (highest dose often 37.8 µM), inactives show at the highest dose activity change, negative = inhibition, actives largely listed as inhibitors; actives 1.8% (n = 300,000); AID 540276, 2011; calls by dose curve; tested in HEK293 cells; note: potency is the fitted concentration of half-maximal effect; % is set by controls: 0 for no effect and ±100 for the full control effect
# HCMV antiviral – qHTS Assay for inhibitors of the human cytomegalovirus (HCMV) | HFF cells, HCMV-luciferase reporter, 72 h; hits give low values | activity change, negative = inhibition, % at 57.5 µM | actives 4.5% (n = 410,000) | AID 1259415, 2018; in the data active = activity change below about -60%; inconclusive = no clear call, values can overlap the other calls; inactive = above about -39%; note: % is set by controls: 0 for no effect and ±100 for the full control effect
#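 After 16 h attachment at 37C, HFF cells received test compound and HCMV-luciferase (1 PFU/cell); reporter luminescence read 72 h later, data normalized against buffer-only and known inhibitor Salinomycin.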
# HCV inh – qHTS Assay for Inhibitors of Hepatitis C Virus (HCV); Huh7.5.1 HCVcc-Cre infection, luciferase reporter, 44 h; Potency, µM (titrated, usually from 41.8 µM), for the others: at the highest dose activity change, negative = inhibition, usual class: inhibitors; actives 3.4% (n = 340,000); AID 651820, 2012; active = well fitted inhibition curve with a large enough effect; inconclusive = small, poorly fitted or top-dose-only effect, or another doubt; inactive = no such curve, though single readings can be large or run the other way; note: potency is the fitted concentration of half-maximal effect; % is set by controls: 0 for no effect and ±100 for the full control effect
#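 After 44 h co-culture of compound, cells and HCVcc-Cre (~0.5 moi), substrate is added for 15 min at room temperature and luciferase measured over 15 sec. Cells were seeded at 1,000/well and pre-cultured 4 h.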
# SARS PLP yeast – qHTS of Yeast-based Assay for SARS-CoV PLP | AID 485353, 2010 | S. cerevisiae expressing SARS-CoV PLpro, growth rescue | actives 0.19% (n = 330,000) | Potency, µM (highest dose often 32.9 µM), without a hit: top-dose activity, positive = growth rescue, most hits filed as activators; calls by dose curve; note: potency is the fitted concentration of half-maximal effect; 0% is about no effect; nearly all actives have a fitted effect of over 55% in size
# FMDV antiviral – High Throughput Screening for Foot and Mouth Disease Virus Antivirals; AID 1159524, 2015; Potency, µM (series often up to 57.9 µM), inactives show at the top dose activity change, negative = inhibition, most hits filed as inhibitors; actives 1.2% (n = 410,000); FMDV antiviral cell-based qHTS; calls by dose curve; tested in HEK293T cells; note: read-out not given here; potency is the fitted concentration of half-maximal effect; % is set by controls: 0 for no effect and ±100 for the full control effect; nearly all actives have a fitted effect of over 45% in size
# * hit, by the source's call; ? = inconclusive; / = no result shown; [ ] = another dose, or the depositor's remark.
SMILES,Lassa entry inh,Marburg entry inh,HCMV antiviral,HCV inh,SARS PLP yeast,FMDV antiviral
COc1ccccc1CN1CCc2c([nH]c3ccccc23)C1,/,/,45,-17%,4%,-12%
Cc1ccc(Nc2cc(C)nc(NCc3ccccc3)n2)cc1,26µM*,8.2µM*,-83*,10µM*,2%,-28%
CCN1C(=O)NC(CCc2ccccc2)C(C(C)=O)=C1C (stereo unspecified),/,-9%[14.2 µM],/,/,/,/
COc1ccc(NC(=O)c2cc(-c3ccco3)on2)cc1OC,17%,14%[46.1 µM],-3,11µM*,-2%,-2%
CC(=O)NC(c1ccccc1)c1cc(Cl)c2cccnc2c1O (stereo unspecified),?,13µM*,-95*,10µM*,?,-16%
CCCC(=O)N1CCN(c2nc3ccccc3s2)CC1,/,/,?,?,12%,2%
COC(=O)c1ccccc1NC(=S)N(Cc1ccc2c(c1)OCO2)Cc1cc2cc(OC)ccc2[nH]c1=O,?,?,?,11µM*,?,-11%
COc1ccc(OC)c(N(CCN2C(=O)c3ccccc3C2=O)C(=O)CCl)c1,/,/,-98*,/,/,?
CCOC(=O)CNC(c1ccccc1)c1cc(Br)ccc1NC(=O)c1cccc(Cl)c1 (stereo unspecified),?,/,-29,/,/,-11%
COc1cccc(/C=C(/C(=O)OCC(=O)NC2CCCCCCC2)c2ccccc2)c1,-8%,-12%,?,11µM*,3%,?
COc1ccc(/C=C2\SC(=S)N(CCC(=O)NCCCn3ccnc3)C2=O)cc1,/,/,-32,13%,4%,39%
CCOC(=O)N1CCN(S(=O)(=O)c2ccc(C(=O)N(CCCN(C)C)c3nc4ccc(Cl)cc4s3)cc2)CC1,/,/,8,11µM*,-1%,-10%
COc1cccc(NC(=O)c2cc3ccccc3cc2OC)c1,/,/,132,-22%,-8%,74%
Cc1cccc(C)c1NC(=S)N1CCC(N(C)CC2CCCO2)CC1 (stereo unspecified),13%,18%,-13,21%,-9%,-1%
O=C(OC1CNC(C#Cc2cc3ncnc(Nc4ccc(OCc5cccc(F)c5)c(Cl)c4)c3s2)C1)N1CCOCC1 (stereo unspecified),2.8µM*,/,/,/,/,/
CCNc1ccc(Br)cc(C(=O)/C=C/c2ccc3c(c2)OCO3)c1=O,-26%,-2%,37,11%,-8%,?
COc1ccccc1C(=O)NCCn1cc(SCC(=O)Nc2ccccc2F)c2ccccc21,?,?,1,/,/,0%
Clc1cccc(Cl)c1CON/C=N/c1ncnc2sccc12,?,?,?,11µM*,-1%,?
CCC[C@H]1[C@@H](NC(=O)NCc2ccco2)CC[C@@]23CCCN2C(=O)CCC[C@@H]13,/,/,-22,/,/,/
CCOc1ccc(S(=O)(=O)N2CCN(CCNS(=O)(=O)c3ccc(C)cc3)CC2)cc1,-24%,-28%[46.1 µM],-13,-6%,-13%,-9%
CC(C)(C)N1C(=O)[C@H]2[C@H]3[C@H](O)[C@H](O)C/C(=N\OCc4ccccc4)[C@H]3CC[C@H]2C1=O,/,-9%[14.2 µM],/,/,/,/
C[C@]12c3[nH]c4ccc(Cl)cc4c3CCN1C(=O)[C@@H](CC(=O)NCc1cccc(C(F)(F)F)c1)C[C@@H]2C(=O)N1CCOCC1,/,/,-15,7.1µM*,-21%,-43%
C=C1CCC[C@]2(C)C[C@H]3OC(=O)C(CN[C@@H](C)c4ccccc4)[C@H]3CC12 (stereo partly specified),?,?,-64*,?,1%,-24%
CC(C)c1ccccc1-n1c(SCC(=O)N2CCc3ccccc3C2)nc2ccccc2c1=O,?,?,-95*,10µM*,28%,?
c1ccc(Oc2cccc(OCCCCN3CCCC3)c2)cc1,-18%,21µM*,?,10µM*,-5%,-21%
O=C(CN1C(=O)COc2ccc(S(=O)(=O)Nc3ccccc3)cc21)NCc1ccccc1Cl,1%[46.1 µM],/,-106*,/,/,9%
